# Results reported in PubChem BioAssay (NCI).
# Compounds without any hit were thinned out: in the full panel of roughly 83,000, 20% have a hit.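 Assay: single dose, 48 h. Readout: percent growth (0 = no net growth; negative = cell death). Active: <10.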 A number with no mark means an inactive call. Active and inactive are the calls of the source.
# System: SK-MEL-2 melanoma
# Test: NCI-60 one-dose screen, 48 h (100 = growth as untreated, 0 = no growth, -100 = all killed)
# Conditions: 10 µM
row,Compound,growth
1,CCOC(=O)CCCC(=O)OCC,111%
2,N#Cc1ccc(NC(=O)Nc2cccc(C#N)c2)cc1,97.3%
3,CC(C)=C(NC(=O)c1ccccc1)C(=O)O,98.3%
4,Cc1cc2nc(CC(=O)c3cccc([N+](=O)[O-])c3)c(=O)[nH]c2cc1C,95.4%
5,CCCNC(=O)c1ccc(S(N)(=O)=O)cc1,120%
6,COC(=O)c1[nH]c(=O)c(C#N)c(C(=O)OC)c1C(=O)c1ccccc1,114%
7,O=C(O)[C@@H]1[C@H]2C[C@H]3c4[nH]c5ccccc5c4CCN3C[C@@H]2CC[C@@H]1O,30.5%
8,CCCCOC(OCCCC)c1ccccc1,108%
9,CC1(O)OC(COc2ccc(Cl)cc2)COC1O (stereo not drawn),126%
10,CC(C)=NNc1ccc([N+](=O)[O-])cc1[N+](=O)[O-],113%
11,CC(=O)CC(=O)N(C)C,106%
12,Nc1ccc(N=Nc2ccc(S(=O)(=O)O)cc2)c2ccccc12,102%
13,c1ccc(Sc2ccccc2)cc1,97.5%
14,Cc1ccc(/C=C2\SC(=S)N(c3ccc(F)cc3)C2=O)o1,96.3%
15,COc1ccc2c(NCCCCCCCCNc3c4ccccc4nc4cc(OC)ccc34)c3ccccc3nc2c1,-67.3% (active)
16,Cc1nc2ccccc2c2nnc(SCC(=O)N(Cc3ccccc3)c3ccccc3)n12,51.2%
17,CCCCC(O)c1ccccc1 (stereo not drawn),109%
18,O=S(=O)(O)c1ccc(O)c2ccccc12,97.2%
